Source: PubChem BioAssay (several laboratories)
This is a sample that favours compounds with a hit; in the whole collection about 2.2% have one here.
ANO1 activ – activators or potentiators of mouse TMEM16A chloride channel; HEK293 TMEM16A/YFP-H148Q/I152L, iodide quench fluorescence; active compounds read low; B-score at 10 µM; actives 0.3% (n = 340,000); AID 623877;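 active means fluorescence-ratio B-score plate-corrected deviation score at least 3 library SD below zero, with starting fluorescence score within 5 deviations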;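 further: channel opened by trigger with iodide after compound preincubation; score built on the fluorescence ratio of max minus min over baseline; more negative score means more quench and so TMEM16A activation or potentiation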
GRK2 inh – human GRK2 inhibition via aptamer displacement. AID 488847. inhibition of aptamer binding, % at 10 µM. actives 0.59% (n = 330,000). bead flow cytometry, FAM-aptamer displacement from GRK2;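 active means inhibition of aptamer binding above 40%, roughly 3 SD of noise, on plates passing a quality check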;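 further: median bead fluorescence of bound FAM aptamer so fluorescent compounds give negative values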
ANO1 block – inhibitors of mouse TMEM16A calcium-activated chloride channel. Q8BHY3. HEK293 TMEM16A/YFP iodide influx fluorescence, ionomycin. normalized B-score (activity score, 25-100; higher = stronger inhibition) at 10 µM. actives 1.2% (n = 310,000). AID 588511;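 active means ratio plate-corrected score three or more library SD toward inhibition, starting fluorescence score within five deviations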;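 further: score derived from kinetic fluorescence span divided by baseline fluorescence per well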
TLR4 MyD88 comp – inhibitors of human TLR4-MyD88 binding; O00206+Q99836; HeLa CL3-4 TLR4/MyD88 BLA complementation, FRET ratio; inhibition, % at 8.4 µM; actives 0.18% (n = 200,000); in the data active means inhibition above about 25%;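 further: 0% = vehicle and 100% = reference inhibitor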
TLR9-MyD88 inh – blocks human TLR9 binding to MyD88 | actives 0.21% (n = 340,000) | CHO BLA complementation TLR9-MyD88, CCF4 FRET ratio | Q9NR96+Q99836 | AID 504734 | inhibition, % at 4.98 µM;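 active means inhibition above the mean over all tested compounds plus 3 SD, cut at about 21% in these data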;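 further: 0% = DMSO only wells and 100% = clavulanate BLA inhibitor control wells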
NOD2 RIPK2 PPI – inhibitors of human NOD2-RIPK2 interaction | O43353 | CHO BLA complementation NOD2-RIPK2, CCF4 ratio | inhibition, % at 4.98 µM | actives 0.38% (n = 360,000); in the data active means inhibition above about 21%;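 further: 0% = vehicle only and 100% = reference blocker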
TMEM16A reconf – TMEM16A (mouse) chloride channel inhibition, re-confirmation. shares compounds with ANO1 block. HEK293 TMEM16A/YFP-H148Q, iodide quench fluorescence; ionomycin added to raise cell calcium. inhibition, % at 10 µM. actives 39% (n = 2,300);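 active means mean duplicate percent inhibition, scaled so buffer wells are 0 and the reference blocker 100, over three buffer SD above buffer mean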
HEK293 Ca mobil – counter-screen for TMEM16A inhibitors: effect on calcium mobilization; shares compounds with ANO1 block; TMEM16A/YFP HEK293, Fluo4 calcium mobilization; calcium response (% of ionomycin), % at 10 µM; actives 2% (n = 2,300); AID 652231;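 active means duplicate-averaged calcium signal over 20% of the ionomycin maximum, relative to buffer baseline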;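 further: each well's signal is peak minus trough fluorescence divided by its pre-addition baseline; 0% = buffer wells and 100% = ionomycin wells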
YFP-HEK293 quench – parental YFP-HEK293 iodide quench counter-screen activity | shares compounds with ANO1 block | ionomycin | YFP ratio F(max-min)/F0 at 10 µM | 2,300 tested, under 10 active;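 active means yellow fluorescent protein signal ratio exceeding the buffer control mean by over 5 SD of those controls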;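 further: ratio is mean of duplicate wells from kinetic YFP trace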
ClC-1 inh – selectivity of TMEM16A inhibitors: inhibition of rat ClC-1 chloride channel. shares compounds with ANO1 block. CHO ClC-1-YFP, iodide influx fluorescence quench; iodide control reads 0, buffer control 100. ratio percent, % at 10 µM. 2,300 tested, under 10 active. AID 652236;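 active means duplicate-mean ratio percent above the mean of iodide-only control wells, which defines zero, plus 5 of their SD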;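 further: higher percent means stronger block of ClC-1 iodide influx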
Numbers without * were called inactive.

Screening Cn1ncc2c(N3CCN(c4ccc(Cl)c(Cl)c4)CC3)ncnc21 returned ANO1 activ inactive, GRK2 inh 0, ANO1 block 25*, TLR4 MyD88 comp 19, TLR9-MyD88 inh 2, NOD2 RIPK2 PPI 1, TMEM16A reconf inactive, HEK293 Ca mobil inactive, YFP-HEK293 quench -1.1 and ClC-1 inh -16.
Screening CC(=O)c1cccc(NC(=S)NC(=O)c2cccc(Cl)c2)c1 returned ANO1 activ inactive, GRK2 inh 0, ANO1 block 25*, TLR4 MyD88 comp -3, TLR9-MyD88 inh -3, NOD2 RIPK2 PPI -14, TMEM16A reconf inactive, HEK293 Ca mobil 28%*, YFP-HEK293 quench -1.2 and ClC-1 inh -6.
O=C(C1=C[C@@H](c2ccc(Br)cc2)C[C@@H](OCCCCO)O1)N1CCOCC1 was read as ANO1 activ inactive, GRK2 inh 0, ANO1 block inactive, TLR4 MyD88 comp -1, TLR9-MyD88 inh 8 and NOD2 RIPK2 PPI 4.
COC(=O)CNC(c1ccccc1)c1cc(Br)ccc1NC(=O)OCc1ccccc1 (centres undefined) was read as ANO1 activ inactive, GRK2 inh 0, ANO1 block inactive, TLR4 MyD88 comp -13, TLR9-MyD88 inh -1, NOD2 RIPK2 PPI 5, TMEM16A reconf inactive, HEK293 Ca mobil inactive, YFP-HEK293 quench -1 and ClC-1 inh -7.
Cc1ccc(S(=O)(=O)Oc2ccccc2/C=C2/SC(=O)NC2=O)cc1 was read as ANO1 activ inactive, GRK2 inh 2, ANO1 block 25*, TLR9-MyD88 inh -3, NOD2 RIPK2 PPI 7, TMEM16A reconf inactive, HEK293 Ca mobil inactive, YFP-HEK293 quench -0.9 and ClC-1 inh -11.
Screening CC1(C(=O)Nc2ccc(Cl)c(Cl)c2)CCN1C(=O)C1CCCCC1 (centres undefined) returned NOD2 RIPK2 PPI -2.
Screening CCN(CC)S(=O)(=O)c1cccc(C(=O)OCC(=O)c2ccc3c(c2)OCCO3)c1 returned ANO1 activ inactive, GRK2 inh 0, ANO1 block 25*, TLR4 MyD88 comp -7, TLR9-MyD88 inh -3, NOD2 RIPK2 PPI -2, TMEM16A reconf 16%*, HEK293 Ca mobil inactive, YFP-HEK293 quench -0.53 and ClC-1 inh -7.
`CCOC(=O)c1c(C)[nH]c(C(=O)N/N=C\c2ccccc2O)c1C` gave ANO1 activ inactive, GRK2 inh 1, ANO1 block inactive, TLR4 MyD88 comp 3, TLR9-MyD88 inh 3 and NOD2 RIPK2 PPI 2.
For CCOC(=O)Cc1csc(NC(=O)CCCCCN2C(=O)c3ccccc3C2=O)n1 the results were ANO1 activ inactive, GRK2 inh 0, ANO1 block inactive, TLR4 MyD88 comp 3, TLR9-MyD88 inh -1 and NOD2 RIPK2 PPI 0.
C[C@@H](CSc1ccc(Br)cc1)CN1CC[C@H](C(C)(C)C)CCC1=O was read as ANO1 activ inactive, GRK2 inh 0, TLR9-MyD88 inh -7 and NOD2 RIPK2 PPI 4.
For CC(NC(=S)NC1CCCCC1)c1ccc(C(C)(C)C)cc1 (centres undefined) the results were ANO1 activ inactive, GRK2 inh 2, ANO1 block 25*, TLR9-MyD88 inh -17, NOD2 RIPK2 PPI 2, TMEM16A reconf inactive, HEK293 Ca mobil inactive, YFP-HEK293 quench -0.78 and ClC-1 inh 2.
